Laboratory results as given in PubChem BioAssay (NCATS).
Inconclusive results are not listed. Activity calls are given as the source filed them. Calls come from the whole dose curve; as a rule, active = well fitted inhibition curve with a large enough effect; inconclusive = small, poorly fitted or top-dose-only effect; inactive = flat fitted curve, though single readings scatter.

Assays:
[1] = qHTS profiling for inhibitors of Plasmodium falciparum proliferation (AID 504749); note: nearly all actives have a fitted effect of over 60% in size;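 for activity, negative = inhibition: 0% = DMSO vehicle and full inhibition = artemisinin control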; conditions: P. falciparum in erythrocytes, SYBR Green DNA, 72 h
In short: (§1)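 Readout was DNA-dye fluorescence from lysed cultures, ex 485/em 535 nm. Parasitized red cells had grown 72 h with compound; data scaled between 0.29 uM artemisinin and DMSO wells and corrected using vehicle-only plates.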

[2] = tested on: 3D7; assay: as above; conditions: P. falciparum in erythrocytes, SYBR Green DNA, 72 h; series mostly up to 28.7 µM
In short: as §1

[3] = tested on: 7G8; assay: as above; conditions: P. falciparum in erythrocytes, SYBR Green DNA, 72 h; series mostly up to 28.7 µM
In short: as §1

[4] = at 28.7 µM (top of the series), parasite line A
[5] = at 28.7 µM (top of the series), parasite line B
Potency is the fitted concentration of half-maximal effect.

COC(F)(F)C(Cl)Cl
inactive: activity, negative = inhibition [1, 4] 16.9% | activity, negative = inhibition [1, 5] -4.97% | Potency [2] | Potency [3]

CCCCCCCCCCCC[n+]1ccc2ccccc2c1
active: Potency ([1]; parasite line A) 794 nM | Potency ([1]; parasite line B) 501 nM | Potency [2] 1120 nM | Potency [3] 316 nM

CCC(=O)NCCC1CCc2ccc3c(c21)CCO3 (stereo not given)
inactive: activity, negative = inhibition [1, 4] 6.95% | activity, negative = inhibition [1, 5] 0.538% | Potency [2] | Potency [3]

O=C(O)c1cc(O)c2c(c1)[O][Bi][O]2
inactive: activity, negative = inhibition [1, 4] -9.75% | activity, negative = inhibition [1, 5] 14.4% | Potency [2] | Potency [3]

COC(=O)[C@H]1[C@H]2C[C@@H]3c4[nH]c5ccccc5c4CCN3C[C@H]2C[C@@H](OC(=O)c2cc(OC)c(OC)c(OC)c2)[C@@H]1OC
active: Potency ([1]; parasite line A) 355 nM | Potency ([1]; parasite line B) 631 nM | Potency [2] 891 nM | Potency [3] 50.1 nM

CC(O)CO (stereo not given)
inactive: activity, negative = inhibition [1, 4] 8.15% | activity, negative = inhibition [1, 5] 7.84% | Potency [2] | Potency [3]

Nc1c(N=Nc2ccc(-c3ccc(N=Nc4cc(S(=O)(=O)O)c5ccccc5c4N)cc3)cc2)cc(S(=O)(=O)O)c2ccccc12
inactive: activity, negative = inhibition [1, 4] 6.43% | activity, negative = inhibition [1, 5] -3.17% | Potency [2] | Potency [3]

O=C(COc1ccc(Cl)cc1)OCCNC12CC3CC(CC(C3)C1)C2
inactive: activity, negative = inhibition [1, 4] 9.51% | activity, negative = inhibition [1, 5] 10.7% | Potency [2] | Potency [3]

Cc1ccccc1OCC(O)CNCCOc1ccc(C(N)=O)cc1 (stereo not given)
inactive: activity, negative = inhibition [1, 4] 11.2% | activity, negative = inhibition [1, 5] 8.46% | Potency [2] | Potency [3]

CC(Cc1ccc(O)c(O)c1)C(C)Cc1ccc(O)c(O)c1 (stereo not given)
inactive: activity, negative = inhibition [1, 4] 6.89% | activity, negative = inhibition [1, 5] -26.4% | Potency [2]
active: Potency [3] 8910 nM

CCN(CC)Cc1cc(Nc2ccnc3cc(Cl)ccc23)ccc1O
active: Potency ([1]; parasite line A) 35.5 nM | Potency ([1]; parasite line B) 39.8 nM | Potency [2] 28.2 nM | Potency [3] 35.5 nM

COc1ccc2c3c1O[C@H]1C[C@@H](O)C=C[C@@]31CCN(C)C2
inactive: activity, negative = inhibition [1, 4] 7.86% | activity, negative = inhibition [1, 5] -0.584% | Potency [2] | Potency [3]

IC(I)I
inactive: activity, negative = inhibition [1, 4] 0.888% | activity, negative = inhibition [1, 5] 2.57% | Potency [2] | Potency [3]

O=C1C(=O)c2ncccc2-c2cccnc21
active: Potency ([1]; parasite line A) 891 nM | Potency ([1]; parasite line B) 1120 nM | Potency [2] 891 nM | Potency [3] 1000 nM

CC(C(=O)O)c1ccc(N2Cc3ccccc3C2=O)cc1 (stereo not given)
inactive: activity, negative = inhibition [1, 4] 8.3% | activity, negative = inhibition [1, 5] 10.3% | Potency [2] | Potency [3]

COC(C(=O)C(O)C(C)O)C1Cc2cc3cc(OC4CC(OC5CC(O)C(O)C(C)O5)C(O)C(C)O4)c(C)c(O)c3c(O)c2C(=O)C1OC1CC(OC2CC(OC3CC(C)(O)C(O)C(C)O3)C(O)C(C)O2)C(O)C(C)O1 (stereo not given)
active: Potency ([1]; parasite line A) 158 nM | Potency ([1]; parasite line B) 224 nM | Potency [2] 282 nM | Potency [3] 70.8 nM

CCCC(=O)O[C@]1(C(=O)CCl)[C@H](C)C[C@@H]2[C@H]3CCC4=CC(=O)C=C[C@]4(C)[C@@]3(F)C(=O)C[C@@]21C
active: Potency ([1]; parasite line A) 1410 nM | Potency ([1]; parasite line B) 2240 nM | Potency [2] 2510 nM | Potency [3] 2510 nM

CC[N+](C)(C)Cc1ccccc1Br
inactive: activity, negative = inhibition ([1]; at 12.8 µM (top of the series), parasite line A) 3.25% | activity, negative = inhibition ([1]; at 12.8 µM (top of the series), parasite line B) 6.79% | Potency [2] | Potency [3]

C[C@]12CCC(=O)C=C1CC[C@@H]1[C@@H]2[C@@H](O)C[C@@]2(C)[C@H]1CC[C@]2(O)C(=O)COP(=O)(O)O
inactive: activity, negative = inhibition [1, 4] 1.99% | activity, negative = inhibition [1, 5] -7.41% | Potency [2] | Potency [3]

C[C@]12O[C@H](C[C@]1(O)CO)n1c3ccccc3c3c4c(c5c6ccccc6n2c5c31)CNC4=O
active: Potency ([1]; parasite line A) 398 nM | Potency ([1]; parasite line B) 447 nM | Potency [2] 224 nM | Potency [3] 100 nM

NC(=O)c1ncn(C2OC(CO)C(O)C2O)n1 (stereo not given)
inactive: activity, negative = inhibition [1, 4] -11.3% | activity, negative = inhibition [1, 5] -20.5% | Potency [2]
active: Potency [3] 7940 nM

Nc1c(Br)cc(Br)cc1CNC1CCC(O)CC1 (stereo not given)
inactive: activity, negative = inhibition [1, 4] 8.81% | activity, negative = inhibition [1, 5] -8.99% | Potency [2] | Potency [3]

CO[C@H]1C[C@@H]2CC[C@@H](C)[C@@](O)(O2)C(=O)C(=O)N2CCCC[C@H]2C(=O)O[C@H]([C@H](C)C[C@@H]2CC[C@@H](OCCO)[C@H](OC)C2)CC(=O)[C@H](C)/C=C(\C)[C@@H](O)[C@@H](OC)C(=O)[C@H](C)C[C@H](C)/C=C/C=C/C=C/1C
active: Potency ([1]; parasite line A) 2240 nM | Potency ([1]; parasite line B) 1120 nM | Potency [2] 1780 nM | Potency [3] 1120 nM

CC(NNC(=O)c1ccccc1)c1ccccc1 (stereo not given)
inactive: activity, negative = inhibition [1, 4] 2.16% | activity, negative = inhibition [1, 5] 14.7% | Potency [2] | Potency [3]

CCCCCCOc1ccc(C(=N)N(CCCC)CCCC)c2ccccc12
active: Potency ([1]; parasite line A) 7080 nM | Potency [2] 5010 nM | Potency [3] 4470 nM

O=C(O)CN(CCN(CC(=O)O)CC(=O)O)CC(=O)O
inactive: activity, negative = inhibition [1, 4] -1.94% | activity, negative = inhibition [1, 5] 14.3% | Potency [2] | Potency [3]

CCOC(C)=O
inactive: activity, negative = inhibition [1, 4] 0.182% | activity, negative = inhibition [1, 5] 7.53% | Potency [2] | Potency [3]

Cc1c(C)c2c(c(C)c1O)CC[C@@](C)(CCC[C@@H](C)CCC[C@@H](C)CCCC(C)C)O2
inactive: activity, negative = inhibition [1, 5] 18% | Potency [2] | Potency [3]
